Bioassay records: PubChem BioAssay, several laboratories
TMEM16A act: mouse TMEM16A channel activation, primary screen; 0.3% of 340,000 active; B-score at 10 µM; Q8BHY3; HEK293 TMEM16A/YFP-H148Q/I152L, iodide quench fluorescence; stronger effect = lower value;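 active = fluorescence-ratio B-score plate-corrected deviation score at least 3 library SD below zero, with starting fluorescence score within 5 deviations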;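 note: channel opened by trigger with iodide after compound preincubation; score built on the fluorescence ratio of max minus min over baseline; more negative score means more quench and so TMEM16A activation or potentiation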
Kir21 inh: blocks the mouse Kir2.1 inward-rectifier potassium channel | HEK293-Kir2.1, FluxOR thallium flux fluorescence; stronger effect = lower value | 0.85% of 310,000 active | B-score at 10 µM | P35561;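 active = fluorescence ratio B-score at or below minus 3 SD of library scores, with starting-brightness B-score within 2 SD, cut at about -4.2 in these data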;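 note: channel flux triggered by added potassium and thallium sulfate stimulus; B-score of peak minus minimum fluorescence over baseline after thallium stimulus; more negative B-score means stronger Kir2.1 block with less thallium influx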
CHT inh: inhibits the human high affinity choline transporter. CHT-expressing cells, membrane potential dye, choline response; stronger effect = lower value. AID 488975. 0.86% of 310,000 active. B-score at 10 µM;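 active = B-score over 3 SD under the library average, and starting fluorescence ratio not unusually high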;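 note: choline stimulus applied at its EC90 after an EC20 pre-addition; B-score computed on integrated fluorescence ratio after choline addition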
Target sequence (Q9GZV3 whole entry, looked up): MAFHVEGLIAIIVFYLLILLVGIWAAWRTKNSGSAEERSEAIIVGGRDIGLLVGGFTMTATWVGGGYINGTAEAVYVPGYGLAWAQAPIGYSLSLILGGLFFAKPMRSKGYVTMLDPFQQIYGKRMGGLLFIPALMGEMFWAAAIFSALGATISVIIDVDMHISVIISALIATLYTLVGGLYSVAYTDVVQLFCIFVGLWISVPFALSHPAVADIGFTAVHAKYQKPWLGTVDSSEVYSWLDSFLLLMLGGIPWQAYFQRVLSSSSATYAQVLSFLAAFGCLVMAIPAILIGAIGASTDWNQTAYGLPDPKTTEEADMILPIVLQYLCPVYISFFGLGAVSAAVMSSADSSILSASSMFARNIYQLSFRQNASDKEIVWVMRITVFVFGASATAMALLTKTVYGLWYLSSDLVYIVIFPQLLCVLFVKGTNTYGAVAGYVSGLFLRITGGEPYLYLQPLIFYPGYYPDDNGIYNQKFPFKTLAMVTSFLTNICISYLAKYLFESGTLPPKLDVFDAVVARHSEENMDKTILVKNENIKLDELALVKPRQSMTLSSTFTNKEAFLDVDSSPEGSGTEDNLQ
CHT allo act: allosterically activates the human high affinity choline transporter. Q9GZV3. CHT-expressing cells, membrane potential dye, choline EC20; stronger effect = higher value; LV-AA mutant CHT in HEK293 cells. B-score at 10 µM. 0.49% of 310,000 active. AID 488977;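 active = initial fluorescence not abnormally high and integrated response B-score, plate-corrected, over 3 SD above library mean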
Rce1 inhib: inhibitors of yeast Ras-converting enzyme | Q03530 | yeast membranes, quenched prenylated peptide cleavage fluorescence | calls only | 0.27% of 290,000 active | AID 2563;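 active = fall in fluorescence gain of 50% or more versus controls, with final raw signal at or below 3038400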;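 note: plate controls were neutral control wells for no effect and wells lacking membranes for full effect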
TMEM16A inh: inhibitors of mouse TMEM16A calcium-activated chloride channel. Q8BHY3. HEK293 TMEM16A/YFP iodide influx fluorescence, ionomycin. normalized B-score (activity score, 25-100; higher = stronger inhibition) at 10 µM. 1.2% of 310,000 active;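 active = ratio plate-corrected score three or more library SD toward inhibition, starting fluorescence score within five deviations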;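 note: score derived from kinetic fluorescence span divided by baseline fluorescence per well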
The depositor's hits bear a star; i = inactive; . = no result given; + = active, no number. Hits are enriched below; roughly 3.2% of the tested compounds scored in any of these assays.

SMILES	TMEM16A act	Kir21 inh	CHT inh	CHT allo act	Rce1 inhib	TMEM16A inh
CC(C)CN(C(=O)COC(=O)C(C)N1C(=O)c2ccccc2C1=O)c1c(N)n(Cc2ccccc2)c(=O)[nH]c1=O (stereo not drawn)	i	0.32	i	i	i	i
Cc1cc2cc(C(=O)N3CCc4c([nH]c5ccccc45)C3c3ccccn3)ccc2o1 (stereo not drawn)	i	-0.21	i	i	+	i
COC(=O)c1ccc(C(=O)OC)c(NC(=O)C2CC(=O)N(C3CCCC3)C2)c1 (stereo not drawn)	i	.	.	.	.	.
CN(C)CCCN1c2ccccc2Sc2ccc(C(F)(F)F)cc21	i	-5.1*	i	i	i	i
Cn1ccnc1SCC(=O)c1cccc(C(F)(F)F)c1	i	1.5	i	i	i	i
CON(C)C(=O)CC(CNC(=O)OC(C)(C)C)c1ccc(Cl)cc1 (stereo not drawn)	i	.	.	.	.	.
CN(Cc1nc2ccccc2c(=O)[nH]1)C(=O)COc1ccccc1Cc1ccccc1	i	.	.	.	.	.
COc1ccccc1CCNCc1ccc(OC)c(OCc2ccccc2)c1	i	-8.5*	i	i	i	i
O=C(CSc1nncn1-c1ccccc1)Nc1ccc(F)cc1F	i	-1.1	i	i	i	i
CCN=C(NCC)SC1CC(=O)N(c2ccc(OC)cc2)C1=O (stereo not drawn)	i	-1.8	i	i	i	i
CCSc1cc(C)nc2ncnn12	-19*	0.57	i	i	i	i
Cc1cccc(NC(=O)c2cccc(NS(=O)(=O)c3ccc(Cl)cc3)c2)c1	i	-0.2	i	i	i	100*
COc1ccc(NC(=O)CCSc2nc(C)cs2)cc1	i	0.5	i	i	i	i
C#CCOCCOCCOCCNc1nc(N2CCN(C(=O)CCCCCCCCCCNC(=O)[C@H]([C@@H](C)CC)n3cc(CCCCN=C(N)N)nn3)CC2)nc(N2CCN(C(=O)CCCCCCCCCCNC(=O)[C@H](CO)n3cc(CCCCCN)nn3)CC2)n1	-20*	.	i	i	.	100*
O=C(Nc1cccc2c1[nH]c1ccccc12)C(F)(F)F	i	2.6	i	i	i	25*
Cc1ccc(OCCn2c3ccccc3n3nc(C)c(=O)nc23)cc1	i	1.1	i	i	+	i
COc1ccc(CN2C(=O)[C@@H]3Cc4c([nH]c5ccccc45)C(C)(C)N3C2=O)cc1	i	-0.39	i	i	i	i
CCc1ccc([C@@H]2CC=C(C(=O)O)[C@H](c3ccccc3)N2S(=O)(=O)c2ccc(C)cc2)cc1	i	.	i	i	.	i
CCOC(=O)c1c(-c2ccccc2)oc2ccc(O)cc12	i	-0.03	i	i	i	i
Cc1ccc(OCC(O)CN2CCc3ccccc3C2)c(C)c1 (stereo not drawn)	i	-7.9*	i	i	i	i
O=C(NC(=S)NCCCN1CCOCC1)c1ccc([N+](=O)[O-])cc1	i	0.32	i	i	.	i
COc1ccc2cc(Br)ccc2c1CC(=O)N(C)C	i	0.54	i	i	i	i
Cc1cc(Cl)c(OCCOCCN2CCC(C)CC2)c(Br)c1	i	-5.2*	i	i	i	i
COC1=CC(=O)C(O)=C(CCCCCCC/C=C/CCCCCCCC2=C(O)C(=O)C=C(OC)C2=O)C1=O	i	-3.1	i	i	i	100*
COc1ccc2c(c1)C(SCC(=O)NCCc1ccccc1)CC(C)(C)O2 (stereo not drawn)	i	-3.4	-6.4*	i	i	i
Cc1ccc(S(=O)(=O)N2CCOCC2)cc1NC(=O)CSc1nnc(C2CC2)n1C1CC1	i	.	.	.	.	.
